According to PubChem BioAssay (NCATS):

The compounds below were run against Catechol O-methyltransferase (Homo sapiens) (UniProt P21964) (assay: Confirmatory Screen for Target Class Profiling of Small Molecule Inhibitors of Methyltransferases (AID 1745852; as to activity change, negative = inhibition: % is scaled to controls: 0 for no effect and ±100 for the full control effect)). Conditions: MTase-Glo luminescence, SAH detection, recombinant enzyme; measured here: COMT max response; stronger effect = lower value.
Chain of Catechol O-methyltransferase (Homo sapiens) (P21964 whole entry, looked up): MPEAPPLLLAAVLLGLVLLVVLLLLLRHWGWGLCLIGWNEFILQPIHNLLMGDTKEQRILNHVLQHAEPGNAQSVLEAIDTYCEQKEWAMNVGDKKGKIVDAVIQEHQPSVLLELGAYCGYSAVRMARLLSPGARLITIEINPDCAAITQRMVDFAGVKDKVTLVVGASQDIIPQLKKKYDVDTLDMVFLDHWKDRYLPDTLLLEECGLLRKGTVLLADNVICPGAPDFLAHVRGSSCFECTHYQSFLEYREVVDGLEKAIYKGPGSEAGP

Row | Compound | activity [%]
1 | Fc1cc(F)c2c(c1)C1C=CCC1C(c1cccnc1)N2 (centres undefined) | -0.484
2 | CCCN(CCC)[C@@H]1CCc2ccc3[nH]c(C#N)cc3c2C1 | -0.359
3 | C#C[C@]1(O)CC[C@H]2[C@@H]3CC[C@H]4Cc5nc6nc7ccccc7n6cc5C[C@]4(C)[C@H]3CC[C@@]21C | -13.5

What follows are compounds tested against Guanidinoacetate N-methyltransferase (Homo sapiens) (UniProt Q14353) in the same assay as above. Conditions: MTase-Glo luminescence, SAH detection, recombinant enzyme; activity change, negative = inhibition: at 57.3 µM (top of the series) unless noted; series mostly up to 57.3 µM.

Row | Compound | activity change, negative = inhibition [%]
4 | Fc1cc(F)c2c(c1)C1C=CCC1C(c1cccnc1)N2 (centres undefined) | 0.0443
5 | CCCN(CCC)[C@@H]1CCc2ccc3[nH]c(C#N)cc3c2C1 | 0
6 | C#C[C@]1(O)CC[C@H]2[C@@H]3CC[C@H]4Cc5nc6nc7ccccc7n6cc5C[C@]4(C)[C@H]3CC[C@@]21C | -2.81

Each compound was assayed against Nicotinamide N-methyltransferase (Homo sapiens) (UniProt P40261) in the same assay as above. Conditions: MTase-Glo luminescence, SAH detection, recombinant enzyme; measured here: NNMT max response; stronger effect = lower value.
Chain of Nicotinamide N-methyltransferase (Homo sapiens) (P40261 whole entry, looked up): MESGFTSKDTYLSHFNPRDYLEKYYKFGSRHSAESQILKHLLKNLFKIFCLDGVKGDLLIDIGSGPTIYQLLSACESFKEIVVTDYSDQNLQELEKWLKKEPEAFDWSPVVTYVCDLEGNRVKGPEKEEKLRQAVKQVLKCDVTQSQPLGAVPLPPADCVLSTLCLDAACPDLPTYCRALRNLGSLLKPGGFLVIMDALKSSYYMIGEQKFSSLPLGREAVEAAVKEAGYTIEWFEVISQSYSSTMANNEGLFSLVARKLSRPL

Row | Compound | activity [%]
7 | Fc1cc(F)c2c(c1)C1C=CCC1C(c1cccnc1)N2 (centres undefined) | -6.05
8 | CCCN(CCC)[C@@H]1CCc2ccc3[nH]c(C#N)cc3c2C1 | -9.72
9 | C#C[C@]1(O)CC[C@H]2[C@@H]3CC[C@H]4Cc5nc6nc7ccccc7n6cc5C[C@]4(C)[C@H]3CC[C@@]21C | -21
